The sample as a whole holds a higher share of hits than the screen did.
SF-1 inh: inhibitors of human nuclear receptor SF-1 | Q13285 | inhibition, % at 10 µM | AID 525 | CHO-K1 Gal4-SF-1 LBD luciferase reporter | 0.55% of 65,000 active;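 active means inhibition above the mean inhibition of all tested compounds plus 3 SD, cut at about 48% in these data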;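 further: 0% = SF-1 transfected cells with DMSO and 100% = mock-transfected cells lacking SF-1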
Numbers without * were called inactive.

SMILES	SF-1 inh
Cc1ccc(-n2c(O)c(C=NC3CCCC3)c(=O)[nH]c2=O)c(C)c1	-4
CCOC(=O)C1=C(C)OC(N)=C(C(=O)OCC)C12C(=O)Nc1ccc(Br)cc12 (stereo not given)	-12
CCn1nc(-c2ccccc2)nc2c(=O)n(C)c(=O)nc1-2	95*
Cc1cccc(NC(=O)CSc2nnc([C@@H](N)Cc3c[nH]c4ccccc34)o2)c1C	-13
COC(=O)CC1NC2CCCCC2NC1=O (stereo not given)	-14
O=c1[nH]c(=O)n(C2CCCCC2)c(O)c1C=NCCCn1ccnc1	-9
CCn1c(=O)cc(OCC(=O)N2CCN(Cc3ccc4c(c3)OCO4)CC2)c2ccccc21	17
O=c1cccc2n1CC1CC2CN(C(c2cccc(F)c2)c2sc3ncnn3c2O)C1 (stereo not given)	2
COc1cc(CN2CCN(c3cc(C)ccc3C)CC2)ccc1O	67*
CCCCn1c(O)c(C(C)=Nc2cccc(C(=O)O)c2)c(=O)[nH]c1=O	-10
O=C(Cn1c2c(c(-c3ccccc3Cl)cc1=O)CCC2)N1CCC2(CC1)OCCO2	15
COc1cccc(C2=NOC(C(=O)N3CCC4(CC3)OCCO4)C2)c1 (stereo not given)	-56
O=C(Cc1ccccc1)N1CCN(CC2CC=CCC2)CC1 (stereo not given)	12
CC(=NCC1CCCO1)c1c(O)n(-c2ccc(Cl)cc2)c(=O)[nH]c1=O (stereo not given)	11
C[C@H]1CCC/C=C/C2C[C@H](O)CC2[C@H](O)/C=C/C(=O)O1 (stereo not given in full)	80*

Screens from PubChem.
